Screens (PubChem BioAssay)
MBD2 inh = MBD2-methylated oligo binding inhibition; Q9UBB5; TR-FRET, MBD2 binding to methylated oligonucleotide; inhibition, % at 4.4 µM; hit rate 0.31% among 370,000; in the data active means inhibition above about 13%
Target sequence (Q9UBB5 whole entry, looked up): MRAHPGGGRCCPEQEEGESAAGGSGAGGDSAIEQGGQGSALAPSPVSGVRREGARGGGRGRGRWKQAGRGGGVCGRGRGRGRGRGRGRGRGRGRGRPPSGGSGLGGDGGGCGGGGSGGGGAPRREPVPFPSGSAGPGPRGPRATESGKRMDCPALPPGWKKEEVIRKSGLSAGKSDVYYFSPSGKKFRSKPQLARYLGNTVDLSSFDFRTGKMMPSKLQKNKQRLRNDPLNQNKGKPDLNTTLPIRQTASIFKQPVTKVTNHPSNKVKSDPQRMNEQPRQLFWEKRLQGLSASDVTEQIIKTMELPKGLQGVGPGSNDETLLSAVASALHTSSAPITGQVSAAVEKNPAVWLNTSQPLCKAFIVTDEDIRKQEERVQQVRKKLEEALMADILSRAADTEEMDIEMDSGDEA
LEDGF integ inh = blocks HIV-1 LEDGF/p75-dependent DNA integration; TR-FRET IN-LEDGF/p75 DNA integration, Eu/Cy5; inhibition, % at 3.7 µM; hit rate 0.64% among 370,000;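 active means inhibition above the screen-wide mean plus 3 SD, cut at about 13% in these data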;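 further: signal is the Cy5 over europium emission ratio at 671 and 618 nm; 0% = plate median of compound wells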
UHRF1 binding = blocks human UHRF1 binding to methylated DNA; AID 687016; hit rate 0.75% among 370,000; inhibition, % at 4.4 µM; UHRF1 binding to methylated oligo, TR-FRET; in the data active means inhibition above about 21%;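 further: UHRF1 SRA domain binding a hemimethylated CpG hairpin DNA probe; 0% = median of test compound wells and 100% = reference inhibitor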
PRMT1 FP inh = PRMT1 (human) inhibition, primary screen. recombinant PRMT1, activity-based probe fluorescence polarization. inhibition, % at 2.79 µM. hit rate 1.3% among 370,000;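 active means inhibition above about 21% made by adding two undisclosed values, limit read from the data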
* hit, by the source's call. An excerpt weighted towards active compounds, which were near 2.5% of everything screened.

SMILES	MBD2 inh	LEDGF integ inh	UHRF1 binding	PRMT1 FP inh
CCCOc1ccc(C2=NNC(=O)CC2)cc1	-4	-2	-4	-1
CCC(=O)Nc1ccc2c(c1)OC[C@@H](C)N(C(=O)c1ccccn1)C[C@@H](C)[C@@H](OC)CN(C)C2=O	3	-2	-1	3
COCCSc1nnc(NC(=O)c2ccc3c(c2)OCO3)s1	0	-2	69*	-1
Fc1ccc(CNC(=S)NCc2cccc(Cl)c2)cc1	3	6	30*	-2
CN(c1cccc(NC(=O)c2ccc(Cl)c(S(=O)(=O)N3CCOCC3)c2)c1)S(C)(=O)=O	0	-1	-1	3
CC(=O)Oc1cc2oc(=O)cc(C)c2cc1OC(C)=O	-3	-9	4	21*
O=C(CCc1ccccc1)c1ccc2c(c1)OCCCO2	3	-3	-1	3
CCCCCCCCS(=O)c1sc2nc3c(cc2c1N)CCCC3 (stereo not given)	4	-1	3	24*
O=C(C1=C(O)C(=O)N(CCOCCO)C1c1cccs1)c1cccs1 (stereo not given)	6	2	56*	0
Cc1cccc(N2CCN(c3ccc4cc(S(=O)(=O)N5CCCCC5)ccc4n3)CC2)c1C	11	1	23*	2
NS(=O)(=O)c1cccnc1Nc1c(Cl)cccc1Cl	1	-2	21*	-1
N=C1/C(=C/c2ccc(OCc3ccccc3F)cc2)C(=O)N=C2SC(CC(=O)N3CCOCC3)=NN12	13	0	23*	6
CC(C(Sc1ccccc1N)c1ccccc1)[N+](=O)[O-] (stereo not given)	-8	5	-2	53*
CSCCC(NC(=O)c1ccccc1)C(=O)NCCc1ccc2c(c1)OCCO2 (stereo not given)	-1	0	1	-2
COc1ccc(OC)c(COC(=O)c2cccc(S(=O)(=O)N3CCCCC3)c2)c1	6	-6	21*	4
COc1ccc(CC(=O)OCC(=O)Nc2cccc(C(C)=O)c2)cc1OC	-2	0	3	-1
COc1ccc(Cc2c(C(C)(C)C)nc3ccc(C)cn23)c(C)c1	9	3	24*	6
O=C(Cn1c(=O)oc2cc(S(=O)(=O)N3CCCCC3)ccc21)N1CCCCC1	-4	1	52*	2
Cc1ccc(C)c(S(=O)(=O)N2CCN(C(=O)c3cc(S(=O)(=O)NCc4ccccc4)ccc3C)CC2)c1	-4	1	0	2
Cc1cc(NC(=O)CCCC(=O)NCc2cccs2)no1	12	5	25*	3
O=C1/C(=C/c2ccco2)CCC1C1CCCC1 (stereo not given)	-2	0	18	2
CC(OC(=O)c1ccc(-n2cnnn2)cc1)C(=O)N(C)c1ccccc1 (stereo not given)	-1	-1	0	-1
CCN1C=CC2=C(C#N)C(N)C(C#N)(C#N)C(c3ccccc3C(F)(F)F)C2C1 (stereo not given)	-5	-2	-6	22*
C/C=C/C=C\C(=O)Nc1cccc(C2=NOC3(C2)C[C@H](C(N)=O)N(C(=O)CC#N)C3)c1 (stereo not given in full)	19*	2	13	8
Cc1c(NC(=O)C(C)NCC2CCCO2)c(=O)n(-c2ccccc2)n1C (stereo not given)	-3	0	38*	-2
SMILES	MBD2 inh	LEDGF integ inh	UHRF1 binding	PRMT1 FP inh
COCc1cc(N2CCN(C(=O)OC(C)(C)C)C[C@@H]2C)ccc1N1C[C@@H](C)O[C@@H](C)C1	0	0	1	0
COc1ccc2c(c1)C(=O)C1(CC2)OC1c1cccnc1 (stereo not given)	-1	1	1	-2
Cc1cccc(NC(=O)COC(=O)CCc2c[nH]c3ccccc23)c1C	2	-3	0	2
N/C(=N\OC(=O)c1ccccc1)C(C(=O)NOC(=O)c1ccccc1)C1CCCCC1 (stereo not given)	-1	4	-2	-2
Cc1ccc(NC(=O)c2ncc(Cl)c(Cl)c2Cl)cc1C	4	1	-1	-1
Cc1onc(-c2c(Cl)cccc2Cl)c1C(=O)OCC(=O)c1ccccc1	4	2	52*	6
CCOc1ccccc1NC(=O)CCC(=O)O	-3	0	-3	0
Cc1[nH]c2ccccc2c1CC(=O)Nc1ccc(Nc2cccnc2)c(Br)c1	-4	-1	-4	0
COc1cc(NCCCCCCN)c2ncccc2c1OC	-6	40*	2	4
